Bioassay records deposited in PubChem by National Center for Advancing Translational Sciences (NCATS).
PKM2 activator: PKM2 (human) enzyme activation; Potency, µM (titrated, usually from 57.5 µM), without a hit: top-dose activation, actives largely listed as activators; 0.34% of 260,000 active; purified PKM2, Kinase-Glo ATP luminescence, activation; response scale: 0% is enzyme alone, no compound; also: potency is read from the fitted curve at half-maximal effect; % is scaled to controls: 0 for no effect and ±100 for the full control effect; nearly all actives have a fitted effect of over 55% in size
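Purified hPK-M2 (>95% pure) converted ADP (0.1 mM final) to ATP with 0.5 mM PEP in 50 mM imidazole pH7.2, KCl, MgCl2, Tween 20, BSA; 1 h at room temperature. ATP detected by Kinase-Glo luminescence.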
ClpP mod: qHTS Assay for Activators of ClpP; 1.9% of 340,000 active; AID 651965, 2013; purified B. subtilis ClpP, FRET peptide cleavage, 20 min; Potency, µM (doses to about 57.5 µM), for the others: at the top dose activity change, negative = active; active = well fitted falling curve with a large enough effect; inconclusive = small, poorly fitted or top-dose-only effect; inactive = no such curve, though single readings can be large or run the other way; also: potency is read from the fitted curve at half-maximal effect; the source files actives as falling curves though it sought activators and does not explain the sign; nearly all actives have a fitted effect of over 65% in size
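Buffer: 100 mM Tris/HCl pH8, 100 mM KCl, 0.05% low protease BSA, 2.5% glycerol, 0.01% Tween-20. ClpP 10 microg/mL final; 20 min RT; delta FRET normalized to ADEP and DMSO controls.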
IL2 activator: activators of IL-2. activation, % (series mostly up to about 46 µM). IL-2 activation reporter assay, cell-based qHTS; stimulated with anti-CD3/CD4/CD28 beads; in transgenic mouse T cells. 0.065% of 360,000 active; in the data active = activation above about 50%; inconclusive = mostly about 30% to 49%; also: 0% is about no effect
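Unstimulated transgenic mouse T cells preincubated 60 min with compound, then stimulated with anti-CD3/anti-CD4-coated beads plus anti-CD28 for 18 h at 37 degrees C. IL-2 response read as EGFP and DsRed fluorescence by plate cytometry.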
NPSR antagonist: blocks cAMP signaling of the human neuropeptide S receptor. Q6W5P4. 1% of 220,000 active. Potency, µM (series often up to 38.3 µM), for inactives: at the top dose activity change, negative = inhibition, usual class: inhibitors. CHO-NPSR cells, cAMP TR-FRET, antagonist mode. AID 1461; also: potency is read from the fitted curve at half-maximal effect; % is scaled to controls: 0 for no effect and ±100 for the full control effect; nearly all actives have a fitted effect of over 50% in size
Target sequence (Q6W5P4 whole entry, looked up): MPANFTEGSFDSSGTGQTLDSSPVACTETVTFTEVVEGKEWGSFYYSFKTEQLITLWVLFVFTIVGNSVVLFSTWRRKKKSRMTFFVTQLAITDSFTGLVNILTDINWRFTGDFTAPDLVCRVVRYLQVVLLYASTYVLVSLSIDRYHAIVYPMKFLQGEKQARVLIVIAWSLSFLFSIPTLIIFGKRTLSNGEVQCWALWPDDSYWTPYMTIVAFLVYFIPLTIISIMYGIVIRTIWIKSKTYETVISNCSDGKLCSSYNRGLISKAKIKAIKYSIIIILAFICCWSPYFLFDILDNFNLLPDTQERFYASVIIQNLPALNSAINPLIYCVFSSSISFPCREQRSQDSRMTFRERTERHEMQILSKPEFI
An asterisk follows results filed as active; ? = inconclusive; · = not tested or not shown; [ ] = remark or other dose. Most compounds without a hit are left out; they make up all but 2% or so of the library. Unless noted, calls follow the shape of the dose curve; as a rule, active = well fitted curve in the direction sought with a large enough effect; inconclusive = small, poorly fitted or top-dose-only effect, or another doubt; inactive = no such curve, though single readings can be large; an effect the other way counts as inactive or inconclusive.

SMILES	PKM2 activator	ClpP mod	IL2 activator	NPSR antagonist
Cc1cc2c(cc1S(=O)(=O)N1CCc3ccccc31)NC(=O)CO2	·	·	-1	-7%
Cc1c(CNC2CCCCC2)c(C(=O)O)c(C)n1Cc1c(F)cccc1Cl	·	0%	·	·
CCOC(=O)c1c(-c2ccccc2)oc2ccc(OCC)cc12	-5%	·	-3	-22%
CCc1ccc2oc(=O)cc(CN(C)Cc3ccccc3)c2c1	-5%	16µM*	-1	?
COc1ccccc1CNC(=O)Cc1c(C)c2cc3c(C)coc3c(C)c2oc1=O	·	-16%	·	·
CCOC(=O)c1cnn(-c2nc3c(C)cccc3s2)c1C	-4%	-3%	0	-6%[46.1 µM]
CCOc1ccc(NC(=S)NC(=O)/C=C/c2ccco2)cc1	0%	-3%	1	·
CCOC(=O)c1ccc(N2CCN(c3ccc(F)cc3)CC2)c(NC(=O)Nc2cccc(OC)c2)c1	2%	28µM*	4	-27%
Cc1cc(C)c(NC(=O)COc2ccc3c(C)cc(=O)oc3c2)c(C)c1	·	4%	·	·
Cc1nc(-c2ccccc2)sc1-c1n[nH]c(=S)n1C	-1%	17%	-1	-18%[46.1 µM]
CN(CCc1ccccc1)C(=O)c1ccc(NC(=O)Cc2cccc(NC(=O)C3CCN(S(=O)(=O)c4cccc([N+](=O)[O-])c4)CC3)c2)cc1	·	1%	0	·
C#CC(=O)N(c1cccc(OC)c1)C(C(=O)NC1CCCC1)c1cccs1 (stereo not drawn)	-1%	-1%	-3	4µM*
Cc1cccn2c(=O)c3cc(C(=O)NC4CCCCC4)c(=N)n(Cc4ccc(F)cc4)c3nc12	-9%[0.46 µM]	4%	154*	·
CCCCc1cc(=O)oc2c(C)c(OCC(=O)N3CCCC3)ccc12	0%	13µM*	-2	·
C=CCNc1nc(N2CCCC2)nc2ccccc12	8%	32µM*	3	8%[46.1 µM]
O=S(=O)(c1ccc(NC2CCCc3ccccc32)nc1)N1CCOCC1 (stereo not drawn)	-6%	32µM*	-4	-20%[46.1 µM]
O=c1[nH]c2cc3c(cc2cc1C(c1nnnn1Cc1ccccc1)N1CCN2CCCC2C1)OCCO3 (stereo not drawn)	-4%	25µM*	-1	-14%[46.1 µM]
CCN(CC)c1ccc(/C=N/OC(C)C(=O)Nc2ccc(C)cc2)cc1 (stereo not drawn)	-5%	28µM*	-3	-9%
O=C(Nc1cccc(-c2nc3cccnc3s2)c1)c1ccco1	-10%	?	0	-14%[46.1 µM]
CCOC(=O)N/N=C\c1ccccc1OC/C=C/c1ccccc1	1%	-2%	-5	·
Nc1nc(-c2ccccc2)[nH]c(=O)c1N	8%	28µM*	0	-7%
C/C(=N/NS(=O)(=O)c1ccccc1)c1c[nH]c2ccccc12	8%	-4%	1	·
NC(=O)C1CCN(C2=C(Cl)C(=O)c3ccccc3C2=O)CC1	?	2%	-2	10µM*
CCOC(=O)N1CCN(C(=O)c2ccc3nc4ccsc4c(=O)n3c2)CC1	-2%	4%	-1	2%[46.1 µM]
CC(=O)OCCNc1cc(N2CCN(C)CC2)c2noc3c2c1C(=O)c1ccccc1-3	-6%	0%	0	10µM*
SMILES	PKM2 activator	ClpP mod	IL2 activator	NPSR antagonist
Cc1noc(C)c1C(=O)NCCc1ccccc1	-3%	-1%	-1	-10%[46.1 µM]
COc1cc2c(cc1NCc1ccc3c(c1)OCO3)oc1ccccc12	8%	25µM*	-1	-12%[46.1 µM]
CCN(CC)C(=O)COc1ccc(-c2nnc(Nc3ccc(OC)c(C(=O)NC)c3)c3ccccc23)cc1	14%	0%	-4	44%
Cc1ccc(NS(=O)(=O)c2ccc3c(c2)c(=O)n(C)c(=O)n3C)cc1F	4.5µM*	-3%	-2	-16%[46.1 µM]
CN1CCOC(c2ccccc2)c2ccccc2C1 (stereo not drawn)	0%	-1%	-1	·
Nc1ccc(S(=O)(=O)NC2(C(F)(F)F)NC(=O)N(c3ccccc3F)C2=O)cc1 (stereo not drawn)	·	·	1	·
COc1cccc(-n2ccnc2SCC(=O)Nc2nccs2)c1	-1%	28µM*	0	-5%[46.1 µM]
CCOC(=O)c1cnn(-c2nc(-c3cccc(F)c3)cs2)c1C(F)(F)F	-2%	28µM*	2	-27%[46.1 µM]
O=C1CC2(CCN(C(=O)c3ccc([N+](=O)[O-])cc3)CC2)Oc2ccccc21	·	·	0	·
Cc1ccc(-n2nc(CO)c(C(=O)NCc3cccnc3)n2)cc1C	·	16µM*	·	·
